Source: PubChem BioAssay (NCI)
Where “and” joins values, the source holds several entries; their conditions need not be identical. Identical values can stand only once. The panel holds about 83,000 compounds, 20% with a hit somewhere; the sample as a whole holds those more often.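 Percent growth is the endpoint: 0 to 100 indicates growth inhibition (40 means 60% inhibition), 0 means no net growth, and negative values indicate cell death.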 Calls of active or inactive are those of the source. Rule for the calls: active = growth percent below 10; inactive = the rest.

Each molecule was assayed on SF-268 CNS (assay: NCI-60 one-dose screen, 48 h (100 = growth as untreated, 0 = no growth, -100 = all killed)). Conditions: 10 µM unless noted.

| SMILES | growth |
| --- | --- |
| CCOc1cccc(/C(N)=N/C(N)=N/c2nc3ccccc3s2)c1 | 86.5% (inactive) |
| O=C(CCl)Nc1ccc(NC(=O)c2cc(Cl)ccc2O)c(Cl)c1 | 85% (inactive) |
| Clc1ccc(CSc2nnc(-c3ccc(Cl)cc3)n2-c2ccccc2)cc1 | 70.2% (inactive) |
| CC(C)(C)OC(=O)NCc1ccc(CNc2c([N+](=O)[O-])cnc3ccccc23)cc1 | 77% (inactive) |
| NS(=O)(=O)c1ccc(Nc2nc(N/N=C/c3ccc4c(c3)OCO4)nc(Nc3ccccc3)n2)cc1 | 42.6% (inactive) |
| Cc1cc(=O)oc2cc(OCCCOc3ccc(/C=C/C(=O)Nc4ccc(Br)cc4)cc3)ccc12 | 67.8% (inactive) |
| CNC(=O)c1cc(N2CCc3cc(NC(=O)Nc4ccc(N5CCOCC5)c(C(F)(F)F)c4)ccc32)ccn1 | 47.8% (inactive) |

These molecules were tested on SF-295 CNS in the same assay as above. Conditions: 10 µM unless noted.

| SMILES | growth |
| --- | --- |
| Cc1ccc2c(n1)C(=O)C(Cl)=C(Nc1ccc(C#N)cc1)C2=O | 118% (inactive) |
| CC(C)(O)c1cncc(-c2ccc3ncc(C#N)c(N4CCc5cc(F)c(Cl)cc54)c3c2)c1 | -10.9% (active) |
| O=c1c2ccccc2cc2n1CCN=C2c1ccccc1 | 103% (inactive) |
| O=C(CN1CCN(c2cc(=O)[nH]c3ccc(F)cc23)CC1)N(c1ccccc1)c1ccccc1 | 107% (inactive) |
| CCc1cc(OC(=O)N2CCC(N3CCCCC3)CC2)ccc1Nc1cc(-c2ccc(-n3cccn3)cc2)[nH]n1 | 62.4% (inactive) |
| CCCC/C(=C\c1ccc(O)c(O)c1)C(=O)NC(Cc1ccccc1)C(=O)C(=O)NCCc1ccc(OC)cc1 (stereo not drawn) | 97.8% (inactive) |
| CN(C)c1ccc(-c2cc(-c3c[nH]c4ccccc34)nc(N)c2C#N)cc1 | 26.8% (inactive) |
| COc1cc(C(=O)c2cc(C(C)=O)c3ccc(C)cn23)cc(OC)c1OC | 7.71% (active) |
| CCOC(=O)c1ccccc1NC1=C(Cl)C(=O)c2nc(C)ccc2C1=O | 110% (inactive) |
| CN(C)S(=O)(=O)c1ccc(-c2nc(C(Cl)Cl)nc3cc(-c4ccccc4)nn23)cc1 | 86.7% (inactive) |
| CN1CCN(c2ccc(Nc3nc(NCCCNS(=O)(=O)c4ccc(Cl)cc4)c4sccc4n3)cc2)CC1 | -68.5% (active) |
| O=C1[C@@H]2Cc3c([nH]c4ccccc34)[C@H](c3ccc(Cl)cc3)N2C(=O)CN1C1CCN(Cc2ccccc2)CC1 | 70.6% (inactive) |
| CN1CCN(CCNc2nc(-c3cccc(NS(=O)(=O)c4cccc5c(N(C)C)cccc45)c3)cs2)CC1 | 42.6% (inactive) |
| C#C[C@]1(O)CC[C@H]2[C@@H]3CC=C4c5sc(Nc6ncccc6C)nc5CC[C@]4(C)[C@H]3CC[C@@]21C | -70% (active) |
| CC(=O)N(O)CCCCCNC(=O)CCC(=O)N(O)CCCCCNC(=O)CCC(=O)N(O)CCCCCN(CCCCCCCCCC[P+](c1ccccc1)(c1ccccc1)c1ccccc1)CCCCCCCCCC[P+](c1ccccc1)(c1ccccc1)c1ccccc1 | 12.7% (inactive) |
| O=C1Nc2ccccc2/C1=N\c1nnc(-c2ccccc2)o1 | 92.8% (inactive) |
| CCCCCCCCCC(=O)NC(C)(C)C(=O)N1CCC[C@H]1C(=O)N[C@@H](CC(C)C)C(=O)N[C@@](C)(CC)C(=O)N[C@@H](CCC(N)=O)C(=O)N[C@H](CCC(N)=O)C(=O)NC(C)(C)C(=O)NC(C)(C)C(=O)N[C@@H](CCC(N)=O)C(=O)N[C@H](CC(C)C)C(=O)N[C@H](CO)CC(C)C | -92.1% (active) and -84.6% (active) |
| Fc1cccc(Cl)c1/C=N/Nc1nc(N/N=C/c2c(F)cccc2Cl)nc(N2CCCCC2)n1 | 2.57% (active) |
| Cc1ccc(/C(N)=N/C(N)=N/c2nc3ccccc3s2)cc1 | 32.9% (inactive) |
| CCc1cc2c(cc1Cl)nc1c(=O)[nH]c(=O)nc-1n2CCOCC(C)(C)C | 71.8% (inactive) |
| Cc1csc(/N=C(N)/N=C(\N)c2cccc(Br)c2)n1 | 94.1% (inactive) |
| Brc1cccc(-c2cc(-c3cnc4c(c3)OCCO4)n[nH]2)c1 | 51.5% (inactive) |
| CN(C)CC(=O)Nc1nc(-c2cccc(NS(=O)(=O)c3cccc4c(N(C)C)cccc34)c2)cs1 | 70.4% (inactive) |
| O=C(/C=C/c1cc(Cl)ccc1Cl)Nc1ncc(Cc2ccc(Cl)cc2)s1 | -2.3% (active) |
| Nc1ncc(-c2ccc3ncnc(NCc4ccccc4)c3c2)cn1 | 47.4% (inactive) |
| Cc1ccc(-c2cc3nc(C(Cl)Cl)nc(-c4ccc(S(=O)(=O)N(C)C)cc4)n3n2)cc1 | 86.2% (inactive) |
